According to PubChem BioAssay (EPA / NIEHS):
Values joined by “and” are separate entries in the source; they are usually repeats but may differ in a detail not shown here. Equal values may be shown once. Where a structure was tested more than once in an assay, its records may differ in their call. Active and inactive are the calls of the source. How the source made its calls: active means hit-call score of the fitted dose curve at least 0.9, where 1 is the maximum; inactive means score below 0.9.

How the values were obtained:
Settings in all cases: mRNA level, 48 h; actives raise or lower the signal
CYP4A11 (gene 1579) = test: LTEA_HepaRG_CYP4A11: Life Technologies and Expression Analysis (LTEA) Assay for CYP4A11 using HepaRG (AID 2283486)
Outline: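 Differentiated HepaRG cells, 48 h after plating, exposed in duplicate for 48 h to 8 half-log concentrations up to 100 uM in 0.5% DMSO in serum-free induction medium. CYP4A11 mRNA measured by TaqMan qRT-PCR, normalized to ACTB, GAPDH and POLR2A.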

[1] = read-out: Cytochrome P450 3A4 (Homo sapiens) (UniProt P08684); test: LTEA_HepaRG_CYP3A4: Life Technologies and Expression Analysis (LTEA) Assay for CYP3A4 using HepaRG (AID 2283487)
Outline: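 Differentiated HepaRG cells, plated 48 h, then dosed 48 h in serum-free induction medium with 0.5% DMSO, 8 half-log concentrations up to 100 uM, duplicate. CYP3A4 mRNA by qRT-PCR, normalized to ACTB/GAPDH/POLR2A; bidirectional fit versus DMSO.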

[2] = read-out: DNA damage-inducible transcript 3 (DDIT3), DDIT3 (gene 1649); test: LTEA_HepaRG_DDIT3: Life Technologies and Expression Analysis (LTEA) Assay for DNA damage-inducible transcript 3 (DDIT3) using HepaRG (AID 2283488)
Outline: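 Eight-point concentration-response (100 uM highest, half-log dilutions) in HepaRG, 48 h, duplicate wells. Endpoint: qRT-PCR mRNA, normalized (ACTB, GAPDH, POLR2A), bidirectional fitting with DMSO as baseline.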

[3] = read-out: Pro-epidermal growth factor (Homo sapiens) (UniProt P01133); test: LTEA_HepaRG_EGF: Life Technologies and Expression Analysis (LTEA) Assay for Epidermal growth factor (EGF) using HepaRG (AID 2283489)
Outline: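 HepaRG cells (~100,000/well, 48 h pre-culture) exposed in duplicate for 48 h in serum-free induction medium to 8 half-log concentrations up to 100 uM in 0.5% DMSO. EGF mRNA by qRT-PCR, normalized to ACTB/GAPDH/POLR2A; bidirectional fit versus DMSO.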

[4] = read-out: Early growth response protein 1 (EGR1) transcription factor, EGR1 (gene 1958); test: LTEA_HepaRG_EGR1: Life Technologies and Expression Analysis (LTEA) Assay for Early growth response protein 1 (EGR1) transcription factor using HepaRG (AID 2283490)
Outline: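 EGR1 expression change in human HepaRG after 48 h chemical exposure, assessed by housekeeping-normalized qRT-PCR; concentration-response up to 100 uM, fitted in both directions against DMSO controls.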

[5] = read-out: Ezrin (EZR), EZR (gene 7430); test: LTEA_HepaRG_EZR: Life Technologies and Expression Analysis (LTEA) Assay for Ezrin (EZR) using HepaRG (AID 2283491)
Outline: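 EZR transcript levels came from Fluidigm qRT-PCR and were normalized to three housekeeping genes after 48 h chemical exposure of HepaRG cells. Dosing used an 8-point half-log series with a 100 uM top concentration in 0.5% DMSO, tested in duplicate; both directions were fitted versus vehicle.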

[6] = read-out: Cytochrome P450 3A7 (Homo sapiens) (UniProt P24462); test: LTEA_HepaRG_CYP3A7: Life Technologies and Expression Analysis (LTEA) Assay for CYP3A7 using HepaRG (AID 2283492)
Outline: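 Differentiated HepaRG cells in serum-free induction medium exposed 48 h in duplicate to 8-point half-log series from 100 uM top in 0.5% DMSO. CYP3A7 mRNA by qRT-PCR, normalized to ACTB/GAPDH/POLR2A, bidirectional fit versus DMSO.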

CYP3A5 (gene 1577) = test: LTEA_HepaRG_CYP3A5: Life Technologies and Expression Analysis (LTEA) Assay for CYP3A5 using HepaRG (AID 2283493)
Outline: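 Readout was CYP3A5 mRNA by qRT-PCR. HepaRG cultures were exposed for 48 h in serum-free induction medium to chemicals at up to 100 uM, and responses were fitted in both directions relative to DMSO vehicle.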

[7] = read-out: Fatty Acid-Binding Protein 1 (FABP1), FABP1 (gene 2168); test: LTEA_HepaRG_FABP1: Life Technologies and Expression Analysis (LTEA) Assay for Fatty Acid-Binding Protein 1 (FABP1) using HepaRG (AID 2283494)
Outline: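 Values reflect bidirectional concentration-response fitting of FABP1 mRNA change against 0.5% DMSO controls. Human HepaRG cultures received eight half-log doses (top 100 uM) for 48 h; expression quantified by TaqMan qRT-PCR with housekeeping-gene normalization.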

[8] = read-out: Cytochrome P450 4A22 (Homo sapiens) (UniProt Q5TCH4); test: LTEA_HepaRG_CYP4A22: Life Technologies and Expression Analysis (LTEA) Assay for Cytochrome P450 4A22 (CYP4A22) using HepaRG (AID 2283495)
Outline: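 Differentiated HepaRG cells in serum-free induction medium exposed 48 h in duplicate to eight half-log concentrations up to 100 uM in 0.5% DMSO. CYP4A22 mRNA quantified by TaqMan qRT-PCR, normalized to ACTB, GAPDH and POLR2A; bidirectional fit versus DMSO.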

[9] = read-out: Cytochrome P450 7A1 (Homo sapiens) (UniProt P22680); test: LTEA_HepaRG_CYP7A1: Life Technologies and Expression Analysis (LTEA) Assay for Cytochrome P450 7A1 (CYP7A1) using HepaRG (AID 2283496)
Outline: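 Using 0.5% DMSO as vehicle and baseline, chemicals were tested in duplicate over an 8-point range from 100 uM on HepaRG cells for 48 h; qRT-PCR signals were normalised to ACTB, GAPDH and POLR2A.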

[10] = read-out: Glutathione S-Transferase (GSTA2), GSTA2 (gene 2939); test: LTEA_HepaRG_GSTA2: Life Technologies and Expression Analysis (LTEA) Assay for Glutathione S-Transferase (GSTA2) using HepaRG (AID 2283497)
Outline: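 Oxidative-stress marker GSTA2 is quantified by TaqMan qRT-PCR in HepaRG cultures treated 48 h across an eight-point range to 100 uM. Expression is normalized to endogenous controls and compared with 0.5% DMSO vehicle.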

[11] = read-out: Glutamate-cysteine ligase catalytic (GCLC), GCLC (gene 2729); test: LTEA_HepaRG_GCLC: Life Technologies and Expression Analysis (LTEA) Assay for Glutamate-cysteine ligase catalytic (GCLC) using HepaRG (AID 2283498)
Outline: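 Oxidative-stress marker GCLC is measured as mRNA change in human HepaRG liver cells after 48 h chemical treatment in 0.5% DMSO, eight concentrations from 100 uM. Activity is fitted bidirectionally against vehicle.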

[12] = read-out: growth arrest and DNA damage 45 (GADD45G), GADD45G (gene 10912); test: LTEA_HepaRG_GADD45G: Life Technologies and Expression Analysis (LTEA) Assay for growth arrest and DNA damage 45 (GADD45G) using HepaRG (AID 2283499)
Outline: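 Differentiated human HepaRG cells, 48 h post-plating, exposed 48 h in serum-free induction medium to 8 half-log concentrations (top 100 uM, 0.5% DMSO) in duplicate. GADD45G mRNA measured by Fluidigm TaqMan qRT-PCR, normalized to ACTB, GAPDH, POLR2A; bidirectional fit versus DMSO.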

[13] = read-out: Glutamate-cysteine ligase regulatory (GCLM), GCLM (gene 2730); test: LTEA_HepaRG_GCLM: Life Technologies and Expression Analysis (LTEA) Assay for Glutamate-cysteine ligase regulatory (GCLM) using HepaRG (AID 2283500)
Outline: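 In this multiplexed HepaRG gene-expression assay, GCLM mRNA change after 48 h treatment (8 concentrations, max 100 uM) was scored against DMSO by bidirectional curve fitting.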

[14] = read-out: Glutathione S-transferase M3 (GSTM3), GSTM3 (gene 2947); test: LTEA_HepaRG_GSTM3: Life Technologies and Expression Analysis (LTEA) Assay for Glutathione S-transferase M3 (GSTM3) using HepaRG (AID 2283501)
Outline: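 Differentiated human HepaRG cells were exposed in duplicate for 48 h in serum-free induction medium, 8 points from 100 uM top in half-log steps, 0.5% DMSO. GSTM3 mRNA was measured by TaqMan qRT-PCR, normalized to ACTB, GAPDH and POLR2A; bidirectional fit versus DMSO.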

[15] = read-out: Heat shock 70 kDa protein 1 (HSPA1A), gene 3303; test: LTEA_HepaRG_HSPA1A: Life Technologies and Expression Analysis (LTEA) Assay for Heat shock 70 kDa protein 1 (HSPA1A) using HepaRG (AID 2283502)
Outline: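 An oxidative-stress marker readout: HepaRG cells treated 48 h in duplicate with an eight-point series (highest 100 uM) had HSPA1A mRNA quantified by TaqMan qRT-PCR. Activity was fitted in both directions using 0.5% DMSO as baseline.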

[16] = read-out: Hypoxia-inducible factor 1-alpha (Homo sapiens) (UniProt Q16665); test: LTEA_HepaRG_HIF1A: Life Technologies and Expression Analysis (LTEA) Assay for Hypoxia-inducible factor 1 (HIF1A) Trancription factor using HepaRG (AID 2283503);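 further: HIF1A transcript by TaqMan qRT-PCR normalized to ACTB GAPDH and POLR2A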
Outline: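 Gain- or loss-of-signal HIF1A mRNA changes are fitted against a DMSO baseline. HepaRG cultures receive eight concentrations, highest 100 uM, for 48 h in serum-free induction medium with 0.5% DMSO.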

[17] = read-out: 3-Hydroxy-3-Methylglutaryl-CoA Synthase 2 (HMGCS2), HMGCS2 (gene 3158); test: LTEA_HepaRG_HMGCS2: Life Technologies and Expression Analysis (LTEA) Assay for 3-Hydroxy-3-Methylglutaryl-CoA Synthase 2 (HMGCS2) using HepaRG (AID 2283504)
Outline: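 Human HepaRG cells in serum-free induction medium were exposed in duplicate for 48 h to 8-point half-log series from 100 uM top in 0.5% DMSO. HMGCS2 mRNA measured by TaqMan qRT-PCR, normalised to ACTB, GAPDH, POLR2A; bidirectional fit versus DMSO.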

Measured: AC50

Chain of Cytochrome P450 3A4 (Homo sapiens) (P08684 whole entry, looked up): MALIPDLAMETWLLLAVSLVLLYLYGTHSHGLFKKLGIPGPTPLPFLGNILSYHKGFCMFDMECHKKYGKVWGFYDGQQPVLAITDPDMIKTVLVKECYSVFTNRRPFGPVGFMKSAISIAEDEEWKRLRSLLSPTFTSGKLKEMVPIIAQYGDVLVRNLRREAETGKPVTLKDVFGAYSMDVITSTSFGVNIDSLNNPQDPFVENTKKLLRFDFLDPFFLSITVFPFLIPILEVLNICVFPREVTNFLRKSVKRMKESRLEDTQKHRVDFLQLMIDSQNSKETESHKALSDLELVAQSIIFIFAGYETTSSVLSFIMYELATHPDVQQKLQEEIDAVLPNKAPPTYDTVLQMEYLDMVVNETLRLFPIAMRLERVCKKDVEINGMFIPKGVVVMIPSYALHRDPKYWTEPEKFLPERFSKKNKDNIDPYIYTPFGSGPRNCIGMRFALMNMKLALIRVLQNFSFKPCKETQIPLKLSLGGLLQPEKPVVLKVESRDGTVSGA
Chain of Cytochrome P450 3A7 (Homo sapiens) (P24462 whole entry, looked up): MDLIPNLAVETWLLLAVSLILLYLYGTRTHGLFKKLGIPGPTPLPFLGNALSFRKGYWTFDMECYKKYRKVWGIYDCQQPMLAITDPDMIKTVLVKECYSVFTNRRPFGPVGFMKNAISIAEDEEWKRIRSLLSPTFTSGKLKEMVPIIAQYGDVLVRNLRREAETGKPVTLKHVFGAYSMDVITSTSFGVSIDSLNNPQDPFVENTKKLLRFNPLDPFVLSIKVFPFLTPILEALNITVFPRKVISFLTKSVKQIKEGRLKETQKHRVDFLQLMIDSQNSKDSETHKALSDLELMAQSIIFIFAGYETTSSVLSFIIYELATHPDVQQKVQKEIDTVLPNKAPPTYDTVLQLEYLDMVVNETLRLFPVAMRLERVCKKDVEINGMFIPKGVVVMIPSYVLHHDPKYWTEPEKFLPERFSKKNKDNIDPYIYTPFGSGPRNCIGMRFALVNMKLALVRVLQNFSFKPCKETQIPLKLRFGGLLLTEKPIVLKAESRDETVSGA
Chain of Hypoxia-inducible factor 1-alpha (Homo sapiens) (Q16665 whole entry, looked up): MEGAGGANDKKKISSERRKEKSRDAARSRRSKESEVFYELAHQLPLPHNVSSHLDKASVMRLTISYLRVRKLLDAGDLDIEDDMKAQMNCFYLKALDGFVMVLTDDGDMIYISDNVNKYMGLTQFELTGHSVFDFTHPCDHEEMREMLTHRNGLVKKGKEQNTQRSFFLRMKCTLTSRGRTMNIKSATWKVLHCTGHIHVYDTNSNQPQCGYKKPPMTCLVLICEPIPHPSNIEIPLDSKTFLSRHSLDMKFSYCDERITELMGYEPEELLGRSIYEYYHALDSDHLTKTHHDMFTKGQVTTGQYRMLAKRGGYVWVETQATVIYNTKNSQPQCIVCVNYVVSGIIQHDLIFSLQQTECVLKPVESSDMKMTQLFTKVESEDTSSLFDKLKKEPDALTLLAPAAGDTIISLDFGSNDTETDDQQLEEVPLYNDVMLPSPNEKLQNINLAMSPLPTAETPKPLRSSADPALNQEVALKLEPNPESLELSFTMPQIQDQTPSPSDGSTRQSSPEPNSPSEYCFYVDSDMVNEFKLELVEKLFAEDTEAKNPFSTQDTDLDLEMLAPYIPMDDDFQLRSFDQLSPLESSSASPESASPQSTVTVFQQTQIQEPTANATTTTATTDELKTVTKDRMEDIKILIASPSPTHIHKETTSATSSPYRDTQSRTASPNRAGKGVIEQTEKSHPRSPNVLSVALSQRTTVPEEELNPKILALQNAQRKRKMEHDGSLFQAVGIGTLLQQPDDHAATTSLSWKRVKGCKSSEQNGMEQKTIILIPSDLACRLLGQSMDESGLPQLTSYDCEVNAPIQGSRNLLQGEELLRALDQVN

S=C(S)NCCNC(=S)S.[Mn+2].[S-]C([S-])=NCCN=C([S-])[S-].[Zn+2]
active: CYP4A11 (gene 1579) 1.38 µM and 1.51 µM and 1.36 µM | [1] 827 nM and 1.11 µM and 1.02 µM | [2] 3.87 µM and 1.87 µM and 1.64 µM | [3] 2.3 µM and 673 nM | [4] 3.58 µM and 2.44 µM and 4.53 µM | [6] 947 nM and 1.22 µM and 1.41 µM | CYP3A5 (gene 1577) 1.94 µM and 1.32 µM and 700 nM | [7] 1.18 µM and 1.26 µM and 1.71 µM | [8] 1.38 µM and 1.35 µM | [9] 1.57 µM and 1.44 µM and 1.47 µM | [10] 890 nM and 1.14 µM and 997 nM | [12] 3.67 µM and 2.31 µM and 3.97 µM | [13] 25 µM | [14] 0.827 µM | [15] 1.21 µM and 4.71 µM | [16] 1.63 µM | [17] 2.25 µM and 1.36 µM and 1.93 µM
inactive: [3] | [5] | [11] | [13] | [14] | [15] | [16]

CCCN(CCC)c1c([N+](=O)[O-])cc(C(F)(F)F)c(N)c1[N+](=O)[O-]
active: CYP4A11 (gene 1579) 28.9 µM | [1] 7.3 µM | [3] 21.2 µM | [7] 24.9 µM | [8] 22 µM | [9] 36.6 µM | [13] 28.6 µM | [15] 50 µM | [17] 33.3 µM
inactive: all other assays above

CC1(C)C(C=C(Cl)Cl)C1C(=O)OCc1cccc(Oc2ccccc2)c1 (stereo not given)
active: [1] 22.6 µM | [6] 18.3 µM
inactive: all other assays above

Cc1nn(C)c(Oc2ccccc2)c1C=NOCc1ccc(C(=O)OC(C)(C)C)cc1
active: CYP4A11 (gene 1579) 2.99 µM | [1] 1.84 µM | [2] 3.27 µM | [4] 1.22 µM | [5] 3.29 µM | [6] 1.37 µM | CYP3A5 (gene 1577) 9.26 µM | [7] 7.21 µM | [8] 2.91 µM | [9] 34.7 µM | [10] 30.4 µM | [12] 3.1 µM | [13] 17.6 µM | [14] 3 µM | [15] 1.57 µM | [17] 12.4 µM
inactive: [3] | [11] | [16]

COC(=O)CSc1cc(N=c2sc(=O)n3n2CCCC3)c(F)cc1Cl
active: [1] 13.5 µM | [6] 16 µM
inactive: all other assays above
